Compound activity deposited in PubChem by National Center for Advancing Translational Sciences (NCATS).
aSyn rescue – rescues yeast growth from alpha-synuclein toxicity. Yeast expressing alpha-synuclein, growth rescue, BacTiter-Glo, 24 h. Potency, µM (doses to about 46.1 µM), actives largely listed as activators. 0.14% of 370,000 active. AID 652106; further: nearly all actives have a fitted effect of over 65% in size
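Screening used galactose-induced yeast with toxic alpha-synuclein levels, exposed to compound for 24 hr at 30 deg C. Cell growth, read with BacTiter-Glo luminescence, gave the measured signal.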
FUS suppressor – rescues growth of FUS-expressing yeast; 0.24% of 390,000 active; AID 1347120; Potency, µM (titrated, usually from 76.6 µM), most hits filed as activators; S. cerevisiae FUS-expressing, growth rescue, OD600, 24 h; further: nearly all actives have a fitted effect of over 55% in size
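Read-out: OD at 600 nm after 24hr at 30C, reporting rescue of FUS-induced yeast toxicity. Cells at OD 0.005 in galactose (2%) minimal medium; compounds tested in a dilution series; CP55940 titration from 92uM final as control.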
TDP43 rescue – rescues yeast growth from TDP-43 toxicity. TDP-43 expressing yeast growth rescue, BacTiter-Glo, 24 h. Potency, µM (titrated, usually from 46.1 µM), most hits filed as activators. 1.8% of 410,000 active; further: nearly all actives have a fitted effect of over 50% in size
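Galactose-induced TDP-43 yeast, OD600=0.02, compound pinned; 24 hr, 30 deg C; BacTiter-Glo luminescence for growth. Inhibitors of TDP-43 toxicity read as activators.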
Abeta yeast res – compounds reversing amyloid beta toxicity in yeast; yeast expressing A-beta42, growth rescue, OD600, 48 h; response scale: 0% DMSO, 100% iron-clioquinol control; Potency, µM (doses to about 46.1 µM), most hits filed as activators; 0.063% of 410,000 active; further: nearly all actives have a fitted effect of over 55% in size
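Growth rescue measured by 600 nm absorbance after 48 h yeast culture at 30 C with compound. Values normalized between DMSO and an equimolar ferric chloride plus clioquinol control.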
Mito fusion yeast – inhibitors of mitochondrial division or activators of mitochondrial fusion. 0.23% of 320,000 active. S. cerevisiae fusion-defective mutant growth rescue, CellTiterGlo 48 h. Potency, µM (series often up to 46.1 µM), hits mostly activators; further: nearly all actives have a fitted effect of over 45% in size
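Yeast fusion mutant, YPEG (non-fermentable carbon), compound, 48 h at 37C non-permissive; CellTiterGlo added, 10 min RT, luminescence read. Rescued growth = division inhibition.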
Each line names hits and unclear results; the compound was inactive in the other large screens. Hits are enriched below; roughly 2.2% of the tested compounds scored in any of these assays. The call rests on the fitted dose curve; in most records, active means well fitted curve in the direction sought with a large enough effect; inconclusive means small, poorly fitted or top-dose-only effect, or another doubt; inactive means no such curve, though single readings can be large; an effect the other way counts as inactive or inconclusive.

OC(Cn1cncn1)(c1ccc(F)cc1)c1ccc(Cl)cc1 (stereo not drawn)	TDP43 rescue inconclusive, Mito fusion yeast 7.1µM
CCC(C(=O)OCC(=O)Nc1ccc(SC(F)F)cc1)c1ccccc1 (stereo not drawn)	TDP43 rescue 10µM, Abeta yeast res inconclusive
COc1ccc(-c2[nH]c(-c3ccc(Cl)cc3)nc2SCC(=O)NCC2CCCO2)cc1 (stereo not drawn)	none (no result: aSyn rescue, Mito fusion yeast)
COc1cc(NC(=O)CN2CCCN(S(=O)(=O)c3ccc(F)cc3)CC2)cc(OC)c1	none (no result: aSyn rescue, Mito fusion yeast)
CCCCn1c(C)cc2c(c1=O)C1O[C@](CCCC)(Cc3cc(C#N)ccc31)O2	none (no result: aSyn rescue, FUS suppressor, TDP43 rescue, Abeta yeast res)
COc1ccc(-n2c(SCC(=O)Nc3ccc(S(=O)(=O)Nc4nccs4)cc3)nnc2-c2cccs2)cc1	none (no result: aSyn rescue, TDP43 rescue, Abeta yeast res, Mito fusion yeast)
O=C1CC(N2CCC(O)(c3ccc(Br)cc3)CC2)C(=O)N1c1ccc(Cl)cc1 (stereo not drawn)	none (no result: FUS suppressor)
O=C(Nc1ccc(F)cc1)c1ccccc1Oc1ccc(C(F)(F)F)cc1[N+](=O)[O-]	aSyn rescue 14.1µM, TDP43 rescue 22.4µM, Mito fusion yeast inconclusive (no result: FUS suppressor)
CC(=O)NC1=C(NC2CCS(=O)(=O)C2)C(=O)c2ccccc2C1=O (stereo not drawn)	TDP43 rescue 25.1µM (no result: FUS suppressor)
COc1ccc(S(=O)(=O)Oc2ccc3ccccc3c2)cc1	TDP43 rescue inconclusive (no result: FUS suppressor)
CSc1ccc(CC2C(=O)Nc3ccccc32)cc1 (stereo not drawn)	TDP43 rescue 13µM (no result: aSyn rescue, Mito fusion yeast)
COc1cccc(/C=C2\CCC(C3CCCC3)C2=O)c1OC (stereo not drawn)	FUS suppressor 7.9µM, TDP43 rescue inconclusive
O=C1NC2(CCc3ccccc3C2)C(=O)N1CCOc1cccc(Cl)c1 (stereo not drawn)	TDP43 rescue 20µM, Abeta yeast res inconclusive
O=C(Cc1cnn(-c2ccccc2)c1)c1ccc(O)c(O)c1O	aSyn rescue inconclusive, TDP43 rescue 35µM, Abeta yeast res inconclusive (no result: FUS suppressor)
Cc1ccc(C)c(Sc2ccc(NC(=O)CCl)cc2)c1	TDP43 rescue 8.91µM
CC1CCCc2sc3nc(NCc4ccco4)n4ncnc4c3c21 (stereo not drawn)	Mito fusion yeast inconclusive
Cc1cccc(C(=O)O/N=C(\N)c2ccc(Br)cc2)c1	TDP43 rescue 6.31µM
CC1CC(C)CN(C(=O)c2cc3ccccc3o2)C1 (stereo not drawn)	TDP43 rescue inconclusive
COc1ccc(CNC(=O)c2ccc(NC(=O)N3CCCCc4ccccc43)cc2)c(OC)c1	none (no result: aSyn rescue, Mito fusion yeast)
CCc1cccc2c(-c3ccccc3)nc(SCC(=O)Nc3ccccc3OC)nc12	none (no result: aSyn rescue, Mito fusion yeast)
CCc1ccc2oc(C(=O)N3CCN(c4ccccc4OC)CC3)cc(=O)c2c1	TDP43 rescue 20µM
CCc1cccc(C)c1NC(=O)c1cc(S(=O)(=O)N(C)Cc2ccccc2)ccc1F	FUS suppressor inconclusive (no result: aSyn rescue, Mito fusion yeast)
Cc1cc(C)cc(C(=O)O/N=C(\N)c2ccc(Br)cc2)c1	TDP43 rescue 35.5µM
Cc1ccc(Sc2ccc(NC(=O)CCl)cc2)cc1C	TDP43 rescue inconclusive, Mito fusion yeast 14.1µM
COc1ccccc1N1CCN(C(=O)CCNS(=O)(=O)c2ccc(Br)s2)CC1	aSyn rescue inconclusive, TDP43 rescue 22µM
CCOC(=O)[C@@]12CCC3=C1N(CCC3)C(=O)[C@H](CC(=O)NCCc1ccccc1OC)C2	none (no result: aSyn rescue, TDP43 rescue, Abeta yeast res, Mito fusion yeast)
CCCCN(C)CCNC(=O)CCNC(=O)Cn1ccc2ccccc2c1=O	Mito fusion yeast 18µM
CCCCNC(=S)N1CCN(C(c2ccccc2)c2ccccc2)CC1	Mito fusion yeast inconclusive
COc1ccc2nc(-c3ccccc3)cc(C(=O)OCC(=O)N3CC(C)OC(C)C3)c2c1 (stereo not drawn)	FUS suppressor inconclusive, TDP43 rescue 22µM
CC(=O)c1cccc(NC(=S)N2CCC(Cc3ccccc3)CC2)c1	TDP43 rescue inconclusive, Abeta yeast res inconclusive, Mito fusion yeast inconclusive
Cc1ccc(C(=O)NCc2ccc3c(c2)CCN3C(=O)c2ccc(C)cc2)cc1	none (no result: aSyn rescue, Mito fusion yeast)
c1ccc(-c2nnc(N3CCCC3)nc2-c2ccccc2)cc1	TDP43 rescue 18µM
OC(Cn1cncn1)c1ccc(Cl)cc1 (stereo not drawn)	none
Cc1nn(-c2ccccc2)c2c1N(CCCC(=O)NCc1ccc(Cl)cc1)C(=O)CS2	FUS suppressor inconclusive, TDP43 rescue 20µM (no result: aSyn rescue, Mito fusion yeast)
Cc1nc(NCc2ccco2)c2c3c(sc2n1)CCC3	FUS suppressor inconclusive, TDP43 rescue inconclusive
C=CCSc1nnc2c(n1)[nH]c1c(C)cccc12	TDP43 rescue 11µM
COc1ccc2nc3oc(C(=O)N4CCCCC4)cc3cc2c1	TDP43 rescue inconclusive
COc1ccc(C(=O)O/N=C(\N)c2cccc(C)c2)cc1OC	TDP43 rescue 22.4µM, Mito fusion yeast inconclusive
COc1cccc(C(c2sc3nc(-c4ccco4)nn3c2O)N2CCC(C)CC2)c1 (stereo not drawn)	FUS suppressor inconclusive (no result: aSyn rescue, Mito fusion yeast)
O=C(CCNc1cc(Cl)cc(Cl)c1)c1ccco1	TDP43 rescue 15.8µM
CCSc1ncc(Cl)c(C(=O)Nc2sc3c(c2C(=O)NCCOC)CCCC3)n1	none (no result: FUS suppressor, TDP43 rescue, Abeta yeast res, Mito fusion yeast)
COC(=O)c1cc(C)nc2c1c(=O)nc(SCc1cccc(C(F)(F)F)c1)n2C1CC1	none (no result: aSyn rescue, Mito fusion yeast)
CCOC(=O)/C(C#N)=C/c1c(OCC)n(CC)c2ccccc12	TDP43 rescue 13µM (no result: FUS suppressor)
CCCOc1ccc(N2C(=O)CC(N3CCN(c4ccccc4OC)CC3)C2=O)cc1 (stereo not drawn)	aSyn rescue inconclusive, TDP43 rescue 25µM
CC(=O)c1ccc(NC(=S)N2CCC(Cc3ccccc3)CC2)cc1	TDP43 rescue 25µM, Abeta yeast res inconclusive
CCS(=O)(=O)N1CCc2cc(C(=O)Nc3ccc(OC)cc3OC)ccc21	none (no result: aSyn rescue, Mito fusion yeast)
Cc1nc(NCc2ccccn2)c2c3c(sc2n1)CCCC3	Mito fusion yeast 20µM
COC1=C(OC)C(=O)C(Sc2ccc3ccccc3c2)=CC1=O	aSyn rescue 14µM, TDP43 rescue inconclusive (no result: FUS suppressor, Mito fusion yeast)
CCOc1ccc(/C=N/NC(=S)NC2CC3C=CC2C3)cc1 (stereo not drawn)	Abeta yeast res 7.9µM
COc1ccc(N2CCN(C(c3cc4cc(C)ccc4[nH]c3=O)c3nnnn3Cc3ccccc3)CC2)cc1 (stereo not drawn)	FUS suppressor 8.9µM
Cc1nn(-c2ccccc2)c2c1N(CCCC(=O)NCc1ccccc1)C(=O)CS2	TDP43 rescue inconclusive (no result: aSyn rescue, Mito fusion yeast)
O=c1c2sc3ccccc3c2n(Cc2ccccc2F)c(=O)n1CCc1ccccc1	none (no result: aSyn rescue, Mito fusion yeast)
COc1cccc([C@@H]2NC(=O)C/C=C/[C@H](C)[C@H](c3cccc(OC)c3)NC(=O)C/C=C/[C@@H]2C)c1	none (no result: aSyn rescue, TDP43 rescue, Abeta yeast res, Mito fusion yeast)
COC(=O)c1ccc(NC(=O)C(c2ccccc2)N2Cc3ccccc3C2=O)cc1 (stereo not drawn)	none (no result: aSyn rescue, Mito fusion yeast)
CCC1CCCCN1C(=S)NC(=O)c1cc(Br)ccc1Cl (stereo not drawn)	aSyn rescue inconclusive, TDP43 rescue 28µM, Abeta yeast res 11µM
Cc1c(NC(=O)/C(C#N)=C/c2ccc(-c3ccc(Cl)cc3)o2)c(=O)n(-c2ccccc2)n1C	FUS suppressor inconclusive, TDP43 rescue 31.6µM
CC1(C)CCc2cc(O)ccc2O1	none (no result: FUS suppressor, TDP43 rescue, Abeta yeast res, Mito fusion yeast)
c1ccc(-c2nnc(N3CCN(c4ccccc4)CC3)nc2-c2ccccc2)cc1	none
CCOC(=O)C1=CCN(S(=O)(=O)c2cccc(Cl)c2)C1c1ccc(Br)cc1 (stereo not drawn)	aSyn rescue 20µM, FUS suppressor inconclusive (no result: Mito fusion yeast)
O=C(CCl)Nc1ccccc1Sc1ccccc1	TDP43 rescue inconclusive
